These results are taken from PubChem BioAssay (NCI).

This is part of a sample that, as a whole, favours compounds with a hit. Of some 83,000 tested, about 20% had one in any assay.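 Assay: single dose, 48 h. Readout: percent growth (0 = no net growth; negative = cell death). Active: <10.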 A number with no mark means an inactive call. The source made the active and inactive calls.

Some test systems named below: NCI-H23 lung; NCI-H226 lung; NCI-H322M lung; HOP-62 NSCLC; NCI-H460 lung; HOP-92 NSCLC; NCI-H522 lung; A549/ATCC NSCLC; 786-0 renal; COLO 205 colon; DU-145 prostate; K-562 leukemia; MALME-3M melanoma; MDA-MB-231 breast; RXF 393 renal; SF-268 CNS; SF-295 CNS; SF-539 CNS; UACC-257 melanoma; M14 melanoma.
Common to all, as to assay: NCI-60 one-dose screen, 48 h (100 = growth as untreated, 0 = no growth, -100 = all killed)
Details in all cases: 10 µM unless noted

For `CC(C)CSc1nc(NCCc2c[nH]c3ccccc23)c(C#N)c(-c2ccccc2)n1`, the growth with NCI-H23 lung is 76.6%; with NCI-H226 lung, 51.3%; in the assay with NCI-H322M lung, 80.7%; in the assay on HOP-62 NSCLC, 68.8%; with NCI-H460 lung, 12.5%; in the assay with HOP-92 NSCLC, 61.7%. For the same compound, the growth was 67.6% in the assay on NCI-H522 lung; 66.9% in the assay with A549/ATCC NSCLC; 47.1% in the assay with 786-0 renal; 50.2% with COLO 205 colon; 66.8% in the assay on DU-145 prostate; 20.5% in the assay on K-562 leukemia. In addition, the growth in the assay with MALME-3M melanoma was 91.8%; in the assay with MDA-MB-231 breast, 38.3%; with RXF 393 renal, 32.5%; with SF-268 CNS it was 67.4%; in the assay on SF-295 CNS, 68.7%; in the assay on SF-539 CNS, 62.5%. Besides, the figures for the growth with UACC-257 melanoma and in the assay with M14 melanoma were 97.4% and 74.5%, respectively.

`O=c1onc(-c2cc3ccccc3nc2Cl)n1-c1cccc2ccccc12`: the growth in the assay with NCI-H23 lung was 56.5%; in the assay with NCI-H226 lung, 40.8%; in the assay on NCI-H322M lung, 76.4%; in the assay on HOP-62 NSCLC it was 55.6%; in the assay on NCI-H460 lung it was 51.7%; with HOP-92 NSCLC it was 38.7%. The growth in the assay on NCI-H522 lung was 27.8%; in the assay on A549/ATCC NSCLC, 55.5%; in the assay on 786-0 renal it was 73.3%; in the assay on COLO 205 colon, 56.4%; in the assay on DU-145 prostate it was 80.7%; in the assay with K-562 leukemia, 17.6%. The growth with MALME-3M melanoma was 55.3%; with MDA-MB-231 breast, 29.7%; in the assay with RXF 393 renal, 43.5%; in the assay on SF-268 CNS it was 73.8%; in the assay on SF-295 CNS it was 15.5%; in the assay on SF-539 CNS, 52.6%. The values for the growth in the assay with UACC-257 melanoma and in the assay with M14 melanoma were 70.7% and 38.3%, respectively.

Regarding `COc1cc(C2CC(c3cc(OC)c(OC)c(OC)c3)=NN2C(C)=O)ccc1OCc1ccccc1` (stereo not given), the growth is 47.2% in the assay on NCI-H23 lung; 28% in the assay with NCI-H226 lung; 59.8% in the assay on NCI-H322M lung; 70.2% in the assay with HOP-62 NSCLC; 24.3% with NCI-H460 lung; -4.8% (active) in the assay with HOP-92 NSCLC. The growth with NCI-H522 lung is 26.8%; in the assay on A549/ATCC NSCLC it was 31.8%; in the assay with 786-0 renal, 34%; in the assay with COLO 205 colon, 10.9%; in the assay with DU-145 prostate it was 40.4%; with K-562 leukemia, 18.6%. The growth in the assay with MALME-3M melanoma is 43.1%; in the assay on MDA-MB-231 breast, 64%; with RXF 393 renal, 31.4%; in the assay with SF-268 CNS it was 47.8%; in the assay on SF-295 CNS it was 24.6%; in the assay on SF-539 CNS, 51.7%. Moreover, the figures for the growth in the assay on UACC-257 melanoma and with M14 melanoma were 48.8% and 36.9%, respectively.

Turning to `C=C1CC[C@@H]2[C@]3(C)COC(c4ccco4)O[C@@H]3CC[C@@]2(C)[C@@H]1C/C=C1/C(=O)OCC1OC(C)=O` (stereo not given in full), the growth with NCI-H23 lung was 61.6%; in the assay on NCI-H226 lung, 0.912% (active); in the assay with NCI-H322M lung it was 79.5%; in the assay on HOP-62 NSCLC, 66.5%; with NCI-H460 lung, 37.6%; with HOP-92 NSCLC, 37.9%. The growth in the assay on NCI-H522 lung is -29.9% (active); in the assay with A549/ATCC NSCLC, 38.7%; with 786-0 renal it was 3.41% (active); in the assay on COLO 205 colon, 48.6%; in the assay on DU-145 prostate it was 48.8%; in the assay on K-562 leukemia it was 3.97% (active). Further, the growth was -60.3% (active) in the assay with MALME-3M melanoma; 48.8% in the assay with MDA-MB-231 breast; 27.5% with RXF 393 renal; 67.8% with SF-268 CNS; 59.5% with SF-295 CNS; -47.3% (active) with SF-539 CNS. Besides, the growth in the assay with UACC-257 melanoma was 58.7%; in the assay with M14 melanoma, 19%.

Take `Cc1cc(=O)oc2cc(OCCCCOc3ccc(/C=C/C(=O)Nc4ccccc4N)cc3)ccc12`: the growth in the assay with NCI-H23 lung was 76%; in the assay on NCI-H226 lung it was 47.9%; in the assay with NCI-H322M lung it was 82.2%; in the assay on HOP-62 NSCLC it was 69.7%; in the assay with NCI-H460 lung, 45.2%; with HOP-92 NSCLC, 83%. Also, the growth in the assay on NCI-H522 lung was 35.7%; in the assay with A549/ATCC NSCLC, 46.9%; with 786-0 renal it was 49.5%; in the assay on COLO 205 colon it was 44.9%; in the assay with DU-145 prostate, 65.7%; in the assay with K-562 leukemia it was 35%. Also, the growth in the assay with MALME-3M melanoma is 90.8%; with MDA-MB-231 breast, 48.2%; in the assay on RXF 393 renal, 90.9%; with SF-268 CNS it was 49.4%; in the assay with SF-295 CNS, 63.1%; with SF-539 CNS it was 53.1%. In addition, the values for the growth in the assay with UACC-257 melanoma and in the assay with M14 melanoma were 82.4% and 79.5%, respectively.

With `O=S(=O)(Nc1cccc(-n2cnc3cc(-c4ccc(O)cc4)ccc32)c1)C1CC1`, the growth was 38.5% with NCI-H23 lung; 19.3% in the assay on NCI-H226 lung; 55.3% in the assay on NCI-H322M lung; 44.1% in the assay on HOP-62 NSCLC; 15.8% in the assay on NCI-H460 lung; 87.9% with HOP-92 NSCLC. Further, the growth in the assay on NCI-H522 lung is 14.4%; in the assay on A549/ATCC NSCLC it was 37.7%; in the assay on 786-0 renal, 40.1%; with COLO 205 colon it was 25.8%; in the assay with DU-145 prostate, 27.5%; in the assay on K-562 leukemia it was 8.55% (active). In addition, the growth in the assay on MALME-3M melanoma was 46.1%; in the assay on MDA-MB-231 breast, 42.4%; in the assay on RXF 393 renal, 4.76% (active); in the assay with SF-268 CNS, 31.9%; with SF-295 CNS it was 11.9%; in the assay on SF-539 CNS it was -11.6% (active). For the same compound, the growth was 68.4% with UACC-257 melanoma and 29.7% with M14 melanoma.

As for `CC(=O)Nc1ccc(-n2cnc3cc(-c4ccc(O)cc4)ccc32)cc1C(F)(F)F`, the growth was 21.4% in the assay on NCI-H23 lung; 44.8% in the assay on NCI-H226 lung; 41.1% with NCI-H322M lung; 34.4% in the assay with HOP-62 NSCLC; 9.22% (active) in the assay with NCI-H460 lung; 44.8% with HOP-92 NSCLC. The growth in the assay with NCI-H522 lung is -33.8% (active); in the assay with A549/ATCC NSCLC, 19.4%; in the assay on 786-0 renal, 20.3%; in the assay with COLO 205 colon, 43.8%; in the assay on DU-145 prostate it was 23%; with K-562 leukemia, 25%. Moreover, the growth in the assay with MALME-3M melanoma is 19.1%; in the assay with MDA-MB-231 breast, 42.7%; with RXF 393 renal it was 26%; with SF-268 CNS, 21.7%; with SF-295 CNS, -13.7% (active); in the assay with SF-539 CNS it was 24.2%. Moreover, the growth in the assay on UACC-257 melanoma was 39.7%; with M14 melanoma, 30.3%.
